NS1 function inh: influenza NS1 inhibition | Potency, µM (series often up to 46.1 µM) | 270,000 compounds, 0.4% hits; calls by dose curve; note: actives are rising curves; nearly all actives have a fitted effect of over 50% in size
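Recovery from NS1-induced slow growth read by OD600 in budding yeast switched to galactose assay medium (pH 6.0, -URA) at 1:100 dilution. Compound 23 nl per well; the matching strain lacking NS1 serves as control.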
Cruzain Triton: inhibitors of Trypanosoma cruzi cruzain with detergent. purified cruzain, Z-FR-AMC fluorescence, 0.01% Triton. P25779. 200,000 compounds, 0.43% hits. Potency, µM, usual class: inhibitors; note: nearly all actives have a fitted effect of over 40% in size
Target sequence (P25779 123-467 limits assumed): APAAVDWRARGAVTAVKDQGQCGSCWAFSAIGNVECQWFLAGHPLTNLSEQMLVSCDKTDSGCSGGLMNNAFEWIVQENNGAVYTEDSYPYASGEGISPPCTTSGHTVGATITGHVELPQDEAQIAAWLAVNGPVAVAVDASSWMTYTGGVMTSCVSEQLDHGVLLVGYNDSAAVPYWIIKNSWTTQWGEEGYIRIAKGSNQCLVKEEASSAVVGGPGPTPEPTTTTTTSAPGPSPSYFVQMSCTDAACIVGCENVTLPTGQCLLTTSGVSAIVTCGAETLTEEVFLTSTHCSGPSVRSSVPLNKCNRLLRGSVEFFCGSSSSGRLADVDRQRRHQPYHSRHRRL
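Cysteine protease activity tested under reducing, mildly acidic conditions (100 mM sodium acetate pH 5.5, 5 mM DTT) plus 0.01% Triton X-100. Cruzain 1.5 nM; substrate Z-FR-AMC 2 uM; 15 min compound preincubation at room temperature.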
Cruzain inh noDet: blocks cruzain activity in detergent-free assay. Potency, µM, most hits filed as inhibitors. 200,000 compounds, 2.3% hits. purified cruzain, Z-FR-AMC fluorescence, no detergent. P25779; note: nearly all actives have a fitted effect of over 40% in size
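Detergent-free condition (0.00005% Triton X-100) in acetate buffer pH 5.5 with DTT. 1.5 nM enzyme and compound were pre-mixed 15 min, then 2 uM Z-FR-AMC substrate added; reaction progress from fluorescence change between first and third reads (60 s).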
A number is an active result; – = inactive; ? = inconclusive; · = not tested or not shown; ! = a repeat was not active. The entries come from a sample that favours hits as a whole. Unless noted, calls come from the whole dose curve; as a rule, active = well fitted curve in the direction sought with a large enough effect; inconclusive = small, poorly fitted or top-dose-only effect, or another doubt; inactive = no such curve, though single readings can be large; an effect the other way counts as inactive or inconclusive.

SMILES	NS1 function inh	Cruzain Triton	Cruzain inh noDet
CC1CCN(c2ccc(/C=N\Nc3nncn3N)cc2[N+](=O)[O-])CC1	–	–	25µM
O=C(Nc1ccccc1N1CCN(c2ccc(F)cc2)CC1)C12CC3CC(CC(C3)C1)C2	–	–	25.1µM
O=C(CNC(=O)c1ccc([N+](=O)[O-])cc1)N/N=C\c1ccc(OC(=O)c2ccccc2)cc1	–	–	7.9µM
COc1ccc(CNC(=O)CSc2nc(-c3ccc(OC)c(OC)c3)cc(C(F)(F)F)n2)cc1	·	–	–
CC(C)Oc1ccc(C(=O)Nc2ccc(N3CCCC3)cc2)cc1	?	–	4µM
CN(C)CCCc1cccnc1	–	–	–
CCCCC[C@H](O)/C=C/C=C\C/C=C\C/C=C\CCCC(=O)O	·	–	–
O=C1N/C(=C/c2ccc(Br)cc2)C(O)=C1C=NCc1ccccc1	–	–	20µM
CCCCCC(=O)/C=C/C=C\C/C=C\C/C=C\CCCC(=O)O	·	–	–
CCC(=O)Nc1ccccc1N1CCN(c2ccc(F)cc2)CC1	–	·	·
COc1ccc2c(c1)c(CC(=O)NCc1ccc3c(c1)OCO3)c(C)n2C(=O)c1ccc(Cl)cc1	·	–	–
CN1CCN(c2ncc3nc(-c4ccccc4)c(=O)n(Cc4ccc(F)cc4)c3n2)CC1	·	–	?
O=C(CSc1nc2c([nH]c3ccccc32)c(=O)n1-c1ccccc1)Nc1ccc2c(c1)OCO2	·	–	?
Fc1ccccc1N1CCN(c2nnc(C(F)(F)F)c3nnn(Cc4ccccc4)c23)CC1	·	–	–
CSc1cc(-c2ccccc2)n(Cc2c(Cl)cccc2Cl)c(=O)c1C#N	–	–	10µM
Cc1nnc(NC(=O)CSc2ncnc3scc(-c4ccccc4)c23)s1	–	–	–
Cc1ccc2cc(C#N)c(SCC(=O)NCc3ccco3)nc2c1	–	–	?
CCCn1c(C)nc2c(NCCN3CCOCC3)nc(C)nc21	·	–	–
CCC(C(=O)Nc1cc(C)ccc1C)n1c(=O)c(C(F)(F)F)nc2ccccc21 (stereo not given)	·	–	–
Cc1ccc(-n2c(SCC(=O)Nc3ccc4c(c3)OCCO4)nc3c([nH]c4ccccc43)c2=O)cc1	·	–	25.1µM
CC1CC(C)CN(c2ccc(-n3cnnn3)cc2[N+](=O)[O-])C1 (stereo not given)	–	–	–
Cc1ccc2c(c1)N(C(=O)CCC(=O)NCc1cccs1)CCO2	·	–	–
O=C(CCN1CCN(c2ccccc2F)CC1)c1ccc(Br)cc1	–	14µM	?
O=C(Cc1ccccc1)Nc1cccc(N2CCCC2)c1	?	–	25µM
CC1CCN(c2cc(N3CCC(C)CC3)c([N+](=O)[O-])cc2/C=C(\C#N)c2nn(-c3ccccc3)c(N)c2C#N)CC1	–	–	2µM
SMILES	NS1 function inh	Cruzain Triton	Cruzain inh noDet
Cc1cc(C(=O)Nc2cnn(Cc3ccc(Cl)cc3Cl)c2)no1	–	–	–
O=C(/C=C/c1ccc(Cl)cc1Cl)c1nc2ccccc2[nH]1	–	–	7.9µM
CNc1ncc(C(=O)c2ccc(Cl)c(Cl)c2)s1	–	–	–
COc1ccccc1NC(=O)Cn1nnc(C(=O)NCc2cccs2)c1N	–	–	–
C[C@@H](O)CN(CCN(C[C@@H](C)O)C[C@@H](C)O)C[C@@H](C)O.O=[N+]([O-])O.[Cu]	–	–	–
O=C(COc1ccc2c(c1)OCO2)Nc1ccc2c(c1)oc1ccccc12	–	–	10µM
COc1ccccc1N1CCN(C(=O)Cn2ncc3c(=O)oc4ccccc4c32)CC1	·	–	–
CCOC(=O)c1cc2c(=O)n3ccccc3nc2n(C(C)C)c1=NC(=O)C(C)(C)Oc1ccc(Cl)cc1	·	–	–
NC(=S)N/N=C\c1c2ccccc2cc2ccccc12	–	0.89µM	1µM
CCOC(=O)C1(C)C=C(Nc2ccc(O)cc2)C(=O)N1c1ccc(O)cc1 (stereo not given)	–	–	–
O=C(CNC(=O)c1ccccc1Br)N/N=C\c1cc([N+](=O)[O-])cc(Br)c1O	–	·	·
c1ccc(Nc2ccccc2)cc1	·	–	–
CC1CCCN(c2ccc(/C=C(\C#N)c3nn(-c4ccccc4)c(N)c3C#N)cc2[N+](=O)[O-])C1 (stereo not given)	?	–	–
CCOC(=O)C1=C(CP(=O)(c2ccccc2)c2ccccc2)NC(=O)NC1c1ccc(OC)cc1 (stereo not given)	–	–	–
CCOC(=O)C(NC(=O)CCC(=O)Nc1ccc(S(N)(=O)=O)cc1)C(O)c1ccccc1 (stereo not given)	?	–	–
O=C(CSc1nnc(SCc2cccc3ccccc23)s1)N/N=C/c1c[nH]c2ccccc12	–	–	–
O=S(=O)(c1ccccc1)N1CCn2c(nc3ccccc32)C1	–	–	–
CCOc1cccc(C(=O)NC(=S)Nc2ccc(N3CCCC3)cc2)c1	–	?	31.6µM
Cc1ccc(-n2c3c(cc(C(=O)Nc4ccccc4C(N)=O)c2=O)C(=O)CC(C)(C)C3)cc1	·	–	–
C=CCOC(=O)C1=C(C)NC(SCC(=O)Nc2ccc(C)c(Cl)c2)=C(C#N)C1c1ccco1 (stereo not given)	–	–	10µM

Bioassay records (PubChem)
